# Assay results reported in the supplement of paper PMC8728848.
# Many of the other results were omitted from the sample, so the strongest signals are more common in it than they were.
# B1: MFG-E8 (Homo sapiens), Q08431 (protein)
# chain: MPRPRLLAALCGALLCAPSLLVALDICSKNPCHNGGLCEEISQEVRGDVFPSYTCTCLKGYAGNHCETKCVEPLGLENGNIANSQIAASSVRVTFLGLQHWVPELARLNRAGMVNAWTPSSNDDNPWIQVNLLRRMWVTGVVTQGASRLASHEYLKAFKVAYSLNGHEFDFIHDVNKKHKEFVGNWNKNAVHVNLFETPVEAQYVRLYPTSCHTACTLRFELLGCELNGCANPLGLKNNSIPDKQITASSSYKTWGLHLFSWNPSYARLDKQGNFNAWVAGSYGNDQWLQVDLGSSKEVTGIITQGARNFGSVQFVASYKVAYSNDSANWTEYQDPRTGSSKIFPGNWDNHSHKKNLFETPILARYVRILPVAWHNRIALRLELLGC
# Key:
# Assay in all cases: glycan array binding signal (z-score within array); higher = stronger binding
# Conditions in all cases: glycan notation: IUPAC condensed, linker removed
# [1] = target: Fuc(a1-2)Gal(b1-3)GlcNAc(b1-3)Gal(b1-4)Glc
# In short: (§1)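 The binding signal is a Z-score computed within each array. Data were drawn from 3228 arrays in the Consortium for Functional Glycomics database, restricted to those with a known protein sequence. Scores were averaged over arrays of the same protein sequence at different concentrations or buffers, and over linkers, and negative values can be taken as non-binding.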
# [2] = target: Fuc(a1-2)Gal(b1-3)GlcNAc(b1-3)[Gal(b1-4)GlcNAc(b1-6)]Gal(b1-4)Glc
# In short: as §1
# [3] = target: Fuc(a1-2)Gal(b1-3)[Fuc(a1-4)]GlcNAc(b1-2)Man(a1-3)[Fuc(a1-2)Gal(b1-3)[Fuc(a1-4)]GlcNAc(b1-2)Man(a1-6)]Man(b1-4)GlcNAc(b1-4)GlcNAc
# In short: as §1
# Fuc(a1-2)Gal(b1-4)Glc6S = target: Fuc(a1-2)Gal(b1-4)Glc6S
# In short: as §1
# [4] = target: Fuc(a1-2)Gal(b1-4)[Fuc(a1-3)]GlcNAc(b1-2)Man(a1-3)[Fuc(a1-2)Gal(b1-4)[Fuc(a1-3)]GlcNAc(b1-2)Man(a1-6)]Man(b1-4)GlcNAc(b1-4)GlcNAc
# In short: as §1
# [5] = target: Fuc(a1-2)Gal(b1-4)[Fuc(a1-3)]GlcNAc(b1-2)[Fuc(a1-2)Gal(b1-4)[Fuc(a1-3)]GlcNAc(b1-4)]Man(a1-3)[Fuc(a1-2)Gal(b1-4)[Fuc(a1-3)]GlcNAc(b1-2)Man(a1-6)]Man(b1-4)GlcNAc(b1-4)GlcNAc
# In short: as §1
# [6] = target: Fuc(a1-2)[Gal(a1-3)]Gal(b1-3)GlcNAc(b1-2)Man(a1-3)[Fuc(a1-2)[Gal(a1-3)]Gal(b1-3)GlcNAc(b1-2)Man(a1-6)]Man(b1-4)GlcNAc(b1-4)[Fuc(a1-6)]GlcNAc
# In short: as §1
# [7] = target: Fuc(a1-2)[GalNAc(a1-3)]Gal
# In short: as §1
# [8] = target: Gal(a1-3)Gal(b1-4)GlcNAc(b1-3)GalNAc
# In short: as §1
# [9] = target: Gal(b1-3)GalNAc(b1-3)Gal(a1-4)Gal(b1-4)Glc
# In short: as §1
# [10] = target: Gal(b1-3)GalNAc(b1-4)[Neu5Ac(a2-3)]Gal(b1-4)Glc
# In short: as §1
# [11] = target: Gal(b1-3)GlcNAc(b1-3)Gal(b1-4)GlcNAc(b1-6)[Gal(b1-3)GlcNAc(b1-3)]Gal(b1-4)Glc
# In short: as §1
# [12] = target: Gal(b1-3)GlcNAc(b1-6)Gal(b1-4)GlcNAc
# In short: as §1
# [13] = target: Gal(b1-3)[Neu5Ac(b2-6)]GalNAc
# In short: as §1
# Gal(b1-4)GlcNAc = target: Gal(b1-4)GlcNAc
# In short: as §1
# Gal3S(b1-4)Glc6S = target: Gal3S(b1-4)Glc6S
# In short: as §1
# Gal6S(b1-3)GlcNAc6S = target: Gal6S(b1-3)GlcNAc6S
# In short: as §1
# GlcA(b1-3)GlcNAc = target: GlcA(b1-3)GlcNAc
# In short: as §1
# [14] = target: GlcNAc(a1-4)Gal(b1-4)GlcNAc(b1-3)Gal(b1-4)GlcNAc
# In short: as §1
# [15] = target: GlcNAc(b1-2)Gal(b1-3)GalNAc
# In short: as §1
# [16] = target: GlcNAc(b1-3)Gal(b1-3)GalNAc
# In short: as §1
# [17] = target: GlcNAc(b1-3)Gal(b1-4)GlcNAc
# In short: as §1
# [18] = target: Man(a1-2)Man(a1-6)[Man(a1-3)]Man(a1-6)[Man(a1-2)Man(a1-2)Man(a1-3)]Man(b1-4)GlcNAc(b1-4)GlcNAc
# In short: as §1
# Neu5Ac(a2-3)Gal = target: Neu5Ac(a2-3)Gal
# In short: as §1
# [19] = target: Neu5Ac(a2-3)Gal(b1-3)GalNAc(b1-4)[Neu5Ac(a2-3)]Gal(b1-4)Glc
# In short: as §1
# [20] = target: Neu5Ac(a2-3)Gal(b1-3)[Fuc(a1-4)]GlcNAc(b1-3)Gal(b1-3)[Fuc(a1-4)]GlcNAc
# In short: as §1
# [21] = target: Neu5Ac(a2-3)Gal(b1-4)GlcNAc(b1-3)Gal
# In short: as §1
# [22] = target: Neu5Ac(a2-3)Gal(b1-4)GlcNAc(b1-6)[Gal(b1-3)]GalNAc
# In short: as §1
# [23] = target: Neu5Ac(a2-3)Gal(b1-4)[Fuc(a1-3)]GlcNAc(b1-3)Gal(b1-4)GlcNAc
# In short: as §1
# [24] = target: Neu5Ac(a2-6)Gal(b1-4)GlcNAc(b1-2)Man(a1-3)[Neu5Ac(a2-6)Gal(b1-4)GlcNAc(b1-2)Man(a1-6)]Man(b1-4)GlcNAc(b1-4)GlcNAc
# In short: as §1
# [25] = target: Neu5Ac(a2-8)Neu5Ac(a2-3)Gal(b1-3)GalNAc(b1-4)[Neu5Ac(a2-8)Neu5Ac(a2-3)]Gal(b1-4)Glc
# In short: as §1
# Neu5Ac(b2-6)GalNAc = target: Neu5Ac(b2-6)GalNAc
# In short: as §1
# [26] = target: Neu5Gc(a2-3)Gal(b1-3)GlcNAc
# In short: as §1
# [27] = target: Neu5Gc(a2-3)Gal(b1-4)GlcNAc
# In short: as §1
# [28] = target: Neu5Gc(b2-6)Gal(b1-4)GlcNAc
# In short: as §1
binder,measurement,setting,value
B1,glycan array binding signal (z-score),[1],-0.126
same,glycan array binding signal (z-score),[2],-0.539
same,glycan array binding signal (z-score),[3],2.2
same,glycan array binding signal (z-score),Fuc(a1-2)Gal(b1-4)Glc6S,-0.507
same,glycan array binding signal (z-score),[4],2.88
same,glycan array binding signal (z-score),[5],2.94
same,glycan array binding signal (z-score),[6],-0.115
same,glycan array binding signal (z-score),[7],-0.746
same,glycan array binding signal (z-score),[8],-0.233
same,glycan array binding signal (z-score),[9],-0.572
same,glycan array binding signal (z-score),[10],-0.7
same,glycan array binding signal (z-score),[11],2.38
same,glycan array binding signal (z-score),[12],-0.672
same,glycan array binding signal (z-score),[13],0.07
same,glycan array binding signal (z-score),Gal(b1-4)GlcNAc,-0.753
same,glycan array binding signal (z-score),Gal3S(b1-4)Glc6S,6.38
same,glycan array binding signal (z-score),Gal6S(b1-3)GlcNAc6S,3.63
same,glycan array binding signal (z-score),GlcA(b1-3)GlcNAc,0.43
same,glycan array binding signal (z-score),[14],3.21
same,glycan array binding signal (z-score),[15],-0.68
same,glycan array binding signal (z-score),[16],0.268
same,glycan array binding signal (z-score),[17],-0.62
same,glycan array binding signal (z-score),[18],2.16
same,glycan array binding signal (z-score),Neu5Ac(a2-3)Gal,-0.156
same,glycan array binding signal (z-score),[19],1.61
same,glycan array binding signal (z-score),[20],1.24
same,glycan array binding signal (z-score),[21],0.052
same,glycan array binding signal (z-score),[22],-0.167
same,glycan array binding signal (z-score),[23],-0.126
same,glycan array binding signal (z-score),[24],1.09
same,glycan array binding signal (z-score),[25],-0.776
same,glycan array binding signal (z-score),Neu5Ac(b2-6)GalNAc,1.84
same,glycan array binding signal (z-score),[26],-0.636
same,glycan array binding signal (z-score),[27],1
same,glycan array binding signal (z-score),[28],-0.408
